# In the supplement of paper PMC10849652:
# Of roughly 7,900 targets only a part is listed; those with a hit were picked by preference. About 0.6% of all pairs of compound and target were hits. Values without a mark were called inactive.
# Experiments:
# Test in all cases: log2 fold change, soluble protein after heating vs DMSO (PISA); higher = thermal stabilisation; K562 cells, 10 uM, 30 min; active = over 0.2 and 3.5 SD of the protein, either way, in both replicates (recomputed)
# erlotinib = compound: C#Cc1cccc(Nc2ncnc3cc(OCCOC)c(OCCOC)cc23)c1 [erlotinib]
# Method in brief: (§1)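 Thermal stability values are relative to control samples and come from duplicates. They are expressed as log2 fold changes. For measurement, K562 cells (2×10^6 cells/mL) received 10 μM compound for 30 min, and aliquots were heated for 3 min over 48°C-58°C, pooled, and extracted at 4°C in PBS with 0.5% NP-40. Soluble protein, the supernatant after 21,000xg for 90 min, was quantified by TMTpro 16plex LC-MS/MS with equalised channel sums.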
# [1] = compound: C/C(=N\NC(=O)C1=CC(=CC=C1)S(=O)(=O)N2CCOCC2)/C3=C(C=CC(=C3)Cl)O
# Method in brief: as §1
# [2] = compound: C1=CC(=C(C=C1Cl)C2=NC3=NC=CN=C3C(=N2)NC4=CC=NC=C4)F
# Method in brief: as §1
# [3] = compound: C1=CC(=CC=C1C2=NC3=C(N2)C=C(C=C3)C(=O)N)OC4=CC=C(C=C4)Cl
# Method in brief: as §1
# [4] = compound: C1=CC2=C(C=CC(=C2)/C=C\3/C(=O)NC(=NCC4=CC=CS4)S3)N=C1
# Method in brief: as §1
# [5] = compound: C1=CC2=NC=CN=C2C=C1/C=C/3\C(=O)NC(=O)S3
# Method in brief: as §1
# [6] = compound: C1=CC=C2C(=C1)C3=NNC4=CC=CC(=C43)C2=O
# Method in brief: as §1
# [7] = compound: C1CCN(C1)C(=O)NC2=CC=CC(=C2)NC3=NC=C(C(=N3)NCCC4=CN=CN4)Br
# Method in brief: as §1
# [8] = compound: C1CN(CCC1(CC2=CC=C(C=C2)Cl)N)C3=NC=NC4=C3C=CN4
# Method in brief: as §1
# [9] = compound: C1=CC=C(C=C1)C2=NC(=C(N2)C3=CC=NC=C3)C4=CC(=C(C=C4)Cl)O
# Method in brief: as §1
# Chain of UniProt Q9Y2V0 (Q9Y2V0 whole entry, looked up): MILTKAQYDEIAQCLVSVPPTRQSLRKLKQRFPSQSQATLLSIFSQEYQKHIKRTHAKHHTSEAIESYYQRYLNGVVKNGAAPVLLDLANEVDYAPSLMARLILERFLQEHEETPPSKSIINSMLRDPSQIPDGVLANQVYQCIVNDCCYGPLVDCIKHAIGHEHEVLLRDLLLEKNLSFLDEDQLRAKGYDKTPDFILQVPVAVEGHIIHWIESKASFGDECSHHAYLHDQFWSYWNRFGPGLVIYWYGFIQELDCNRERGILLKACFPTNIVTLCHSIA
# Chain of UniProt Q9BWU1 (Q9BWU1 whole entry, looked up): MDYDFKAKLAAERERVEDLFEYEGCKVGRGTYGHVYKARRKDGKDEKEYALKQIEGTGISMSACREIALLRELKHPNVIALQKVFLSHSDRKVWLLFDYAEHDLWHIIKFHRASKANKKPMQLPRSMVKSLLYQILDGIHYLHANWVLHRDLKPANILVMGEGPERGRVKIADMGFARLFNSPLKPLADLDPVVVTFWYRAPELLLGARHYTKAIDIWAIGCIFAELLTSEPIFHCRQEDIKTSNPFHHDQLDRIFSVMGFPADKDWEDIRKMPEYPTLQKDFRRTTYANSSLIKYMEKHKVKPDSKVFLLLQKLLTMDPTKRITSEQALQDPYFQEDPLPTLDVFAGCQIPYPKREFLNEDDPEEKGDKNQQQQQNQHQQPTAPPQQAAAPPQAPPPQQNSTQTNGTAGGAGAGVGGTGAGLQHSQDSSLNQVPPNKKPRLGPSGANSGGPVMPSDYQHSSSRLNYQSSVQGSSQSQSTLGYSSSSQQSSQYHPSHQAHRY
# Chain of UniProt O95273 (O95273 whole entry, looked up): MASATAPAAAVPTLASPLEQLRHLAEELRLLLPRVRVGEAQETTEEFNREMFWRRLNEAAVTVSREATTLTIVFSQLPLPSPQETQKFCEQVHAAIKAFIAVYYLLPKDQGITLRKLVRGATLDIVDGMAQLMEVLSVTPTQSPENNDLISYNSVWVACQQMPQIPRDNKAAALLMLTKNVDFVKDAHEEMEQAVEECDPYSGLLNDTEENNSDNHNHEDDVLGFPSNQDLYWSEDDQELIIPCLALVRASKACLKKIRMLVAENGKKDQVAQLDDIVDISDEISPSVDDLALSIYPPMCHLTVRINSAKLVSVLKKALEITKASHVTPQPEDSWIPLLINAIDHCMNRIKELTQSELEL
# Chain of UniProt Q9H9S4 (Q9H9S4 whole entry, looked up): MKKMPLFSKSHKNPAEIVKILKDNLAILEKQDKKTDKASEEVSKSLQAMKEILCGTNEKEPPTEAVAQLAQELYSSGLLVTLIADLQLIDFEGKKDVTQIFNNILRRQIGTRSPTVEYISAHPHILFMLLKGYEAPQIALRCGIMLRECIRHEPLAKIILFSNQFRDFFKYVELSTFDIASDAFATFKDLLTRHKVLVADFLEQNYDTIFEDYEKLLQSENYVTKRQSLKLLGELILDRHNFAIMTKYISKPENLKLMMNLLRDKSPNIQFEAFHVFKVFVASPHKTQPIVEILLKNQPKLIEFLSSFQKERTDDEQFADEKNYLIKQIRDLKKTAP
# Chain of UniProt O43529 (O43529 whole entry, looked up): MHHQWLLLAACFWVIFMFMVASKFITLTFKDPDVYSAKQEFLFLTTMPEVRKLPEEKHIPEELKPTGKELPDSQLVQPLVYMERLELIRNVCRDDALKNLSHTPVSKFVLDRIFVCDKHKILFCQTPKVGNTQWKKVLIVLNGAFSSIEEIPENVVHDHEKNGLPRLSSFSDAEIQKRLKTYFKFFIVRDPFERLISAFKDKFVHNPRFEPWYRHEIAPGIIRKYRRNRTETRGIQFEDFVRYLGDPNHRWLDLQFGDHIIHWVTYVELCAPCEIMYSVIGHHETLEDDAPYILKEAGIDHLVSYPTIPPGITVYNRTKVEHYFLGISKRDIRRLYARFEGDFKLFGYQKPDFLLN
# Chain of UniProt P24311 (P24311 whole entry, looked up): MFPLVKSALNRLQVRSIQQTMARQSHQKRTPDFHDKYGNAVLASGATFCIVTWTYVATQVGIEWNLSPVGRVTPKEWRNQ
# Chain of UniProt P50750 (P50750 whole entry, looked up): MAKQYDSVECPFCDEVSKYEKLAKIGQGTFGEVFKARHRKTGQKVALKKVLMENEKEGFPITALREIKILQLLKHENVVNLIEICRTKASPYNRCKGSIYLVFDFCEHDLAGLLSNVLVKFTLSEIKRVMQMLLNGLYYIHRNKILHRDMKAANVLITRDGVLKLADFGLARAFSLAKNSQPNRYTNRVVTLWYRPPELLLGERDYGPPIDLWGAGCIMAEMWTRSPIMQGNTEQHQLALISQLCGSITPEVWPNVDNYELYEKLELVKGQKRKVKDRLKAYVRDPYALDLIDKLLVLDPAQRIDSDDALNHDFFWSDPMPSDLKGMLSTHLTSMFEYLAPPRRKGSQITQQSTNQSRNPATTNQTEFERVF
# Chain of UniProt A8MTT3 (A8MTT3 whole entry, looked up): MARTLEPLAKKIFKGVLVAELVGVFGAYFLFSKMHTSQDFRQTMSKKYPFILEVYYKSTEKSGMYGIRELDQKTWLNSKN
# Chain of UniProt O75503 (O75503 whole entry, looked up): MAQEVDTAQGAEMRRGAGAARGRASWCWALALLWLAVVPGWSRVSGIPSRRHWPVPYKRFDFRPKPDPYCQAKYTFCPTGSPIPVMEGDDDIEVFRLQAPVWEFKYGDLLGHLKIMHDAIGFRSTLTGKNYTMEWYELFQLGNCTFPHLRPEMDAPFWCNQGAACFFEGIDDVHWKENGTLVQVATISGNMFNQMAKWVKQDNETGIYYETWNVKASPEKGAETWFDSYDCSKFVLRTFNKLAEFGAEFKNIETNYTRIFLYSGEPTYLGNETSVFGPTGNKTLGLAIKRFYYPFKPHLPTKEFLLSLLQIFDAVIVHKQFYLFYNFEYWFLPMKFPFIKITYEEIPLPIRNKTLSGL
# Chain of UniProt Q92828 (Q92828 whole entry, looked up): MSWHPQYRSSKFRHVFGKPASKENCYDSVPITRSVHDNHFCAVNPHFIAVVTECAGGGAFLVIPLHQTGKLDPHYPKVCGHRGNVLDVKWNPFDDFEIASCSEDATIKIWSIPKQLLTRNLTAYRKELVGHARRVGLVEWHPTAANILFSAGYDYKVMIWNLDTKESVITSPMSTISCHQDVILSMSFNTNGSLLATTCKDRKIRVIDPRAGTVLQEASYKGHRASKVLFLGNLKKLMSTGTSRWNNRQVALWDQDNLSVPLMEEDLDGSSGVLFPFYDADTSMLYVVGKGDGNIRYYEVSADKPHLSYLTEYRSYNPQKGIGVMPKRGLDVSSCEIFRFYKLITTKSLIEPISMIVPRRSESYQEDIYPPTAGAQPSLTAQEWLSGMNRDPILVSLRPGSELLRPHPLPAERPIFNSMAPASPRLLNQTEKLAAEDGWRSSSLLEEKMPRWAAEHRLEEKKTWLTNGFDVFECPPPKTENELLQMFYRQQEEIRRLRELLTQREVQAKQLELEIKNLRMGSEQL
# Chain of UniProt Q00535 (Q00535 whole entry, looked up): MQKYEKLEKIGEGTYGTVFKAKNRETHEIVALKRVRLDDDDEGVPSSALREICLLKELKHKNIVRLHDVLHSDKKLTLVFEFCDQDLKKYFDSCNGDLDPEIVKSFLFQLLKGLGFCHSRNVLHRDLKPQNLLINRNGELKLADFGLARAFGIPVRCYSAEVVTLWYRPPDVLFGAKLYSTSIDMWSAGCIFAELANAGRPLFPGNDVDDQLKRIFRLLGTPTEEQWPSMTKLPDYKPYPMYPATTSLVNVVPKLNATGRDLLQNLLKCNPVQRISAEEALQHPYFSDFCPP
# Chain of UniProt Q96RR4 (Q96RR4 whole entry, looked up): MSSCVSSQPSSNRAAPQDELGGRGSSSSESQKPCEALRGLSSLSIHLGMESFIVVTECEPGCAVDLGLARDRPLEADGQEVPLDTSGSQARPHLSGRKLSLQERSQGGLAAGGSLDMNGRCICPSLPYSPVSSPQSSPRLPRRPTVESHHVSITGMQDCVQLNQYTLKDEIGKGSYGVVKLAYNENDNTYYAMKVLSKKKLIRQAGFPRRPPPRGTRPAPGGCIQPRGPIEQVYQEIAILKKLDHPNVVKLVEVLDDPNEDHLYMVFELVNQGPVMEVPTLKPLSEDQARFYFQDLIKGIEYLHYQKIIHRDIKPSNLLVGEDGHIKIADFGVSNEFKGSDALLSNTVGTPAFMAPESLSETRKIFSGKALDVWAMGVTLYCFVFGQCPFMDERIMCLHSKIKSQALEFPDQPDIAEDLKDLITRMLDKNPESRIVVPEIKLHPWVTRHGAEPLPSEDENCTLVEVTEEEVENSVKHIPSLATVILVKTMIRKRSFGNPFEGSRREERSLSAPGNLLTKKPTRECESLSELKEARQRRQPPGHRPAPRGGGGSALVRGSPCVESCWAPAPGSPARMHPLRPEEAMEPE
# Chain of UniProt Q14746 (Q14746 whole entry, looked up): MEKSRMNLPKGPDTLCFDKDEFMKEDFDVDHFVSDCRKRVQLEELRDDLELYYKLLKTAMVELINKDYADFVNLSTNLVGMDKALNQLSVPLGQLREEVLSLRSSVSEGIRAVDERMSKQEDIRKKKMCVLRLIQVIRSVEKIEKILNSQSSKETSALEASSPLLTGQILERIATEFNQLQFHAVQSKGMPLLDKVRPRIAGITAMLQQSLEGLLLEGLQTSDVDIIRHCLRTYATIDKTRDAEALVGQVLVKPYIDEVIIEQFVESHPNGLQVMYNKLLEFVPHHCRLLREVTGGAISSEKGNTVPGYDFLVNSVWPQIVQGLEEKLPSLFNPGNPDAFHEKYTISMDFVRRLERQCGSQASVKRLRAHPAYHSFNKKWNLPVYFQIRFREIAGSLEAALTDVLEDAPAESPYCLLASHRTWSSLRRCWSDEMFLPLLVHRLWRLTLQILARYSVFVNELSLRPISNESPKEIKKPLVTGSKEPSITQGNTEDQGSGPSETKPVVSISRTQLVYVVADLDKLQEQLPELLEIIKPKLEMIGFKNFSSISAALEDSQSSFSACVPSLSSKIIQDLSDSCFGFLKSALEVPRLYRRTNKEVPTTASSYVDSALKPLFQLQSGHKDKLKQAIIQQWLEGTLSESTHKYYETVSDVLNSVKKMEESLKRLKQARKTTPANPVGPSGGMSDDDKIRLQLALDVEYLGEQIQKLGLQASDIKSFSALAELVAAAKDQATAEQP
Target,log2 fold change (erlotinib),log2 fold change [1],log2 fold change [2],log2 fold change [3],log2 fold change [4],log2 fold change [5],log2 fold change [6],log2 fold change [7],log2 fold change [8],log2 fold change [9]
CLN5 (UniProt O75503),0.146,-0.049,0.063,0.103,0.023,0.016,0.15,-0.02,-0.285,
CDK9 isoform 2 (UniProt P50750),0.043,-0.005,-0.174,0.024,-0.084,0.05,-0.076,-0.001,-0.059,0.059
CHST10 (UniProt O43529),0.013,-0.168,-0.144,-0.058,-0.111,0.03,0.101,0.008,0.06,0.067
C15orf41 (UniProt Q9Y2V0),0.02,0.017,0.002,-0.033,-0.018,,-0.098,0.115,0.075,0.001
CNOT4 isoform 9 (UniProt O95628),-0.011,-0.022,,0.047,0.089,0.018,0.245,0.175,0.455,0.053
CNN2 (UniProt Q99439),0.047,0.124,0.109,-0.039,0.013,0.032,-0.011,-0.017,-0.042,-0.012
CRMP1 isoform 2 (UniProt Q14194),-0.1,-0.273,,0.009,0.101,-0.011,-0.037,0.088,-0.014,
CCNDBP1 (UniProt O95273),0.009,0.191,,0.105,-0.011,0.034,-0.122,-0.086,-0.068,0.076
CDK19 (UniProt Q9BWU1),-0.2,-0.116,0.053,0.268,0.111,,0.099,0.003,0.021,-0.167
CORO2A (UniProt Q92828),-0.035,0.064,,-0.011,-0.001,0.127,-0.042,0.034,0.031,0.138
CAB39L (UniProt Q9H9S4),-0.026,-0.001,-0.088,0.065,0.042,0.015,-0.117,-0.068,-0.306,0.007
CDK5 (UniProt Q00535),-0.02,-0.009,0.041,-0.008,-0.014,0.052,,0.017,0.038,-0.02
CDCA2 (UniProt Q69YH5),0.519 (active),-0.46,0.043,-0.333,0.048,,-0.033,-0.082,0.256,-0.002
CD84 (UniProt Q9UIB8),0.131,0.052,-0.027,0.099,0.01,,0.033,-0.032,0.111,
CLASP2 (UniProt O75122),0.089,-0.078,,0.082,-0.211,0.133,-0.106,,,0.286
CASC3 (UniProt O15234),-0.084,-0.166,-0.066,0.068,0,-0.047,-0.29,0.089,0.022,0.023
C19orf54 (UniProt Q5BKX5),-0.094,-0.054,0.024,0.008,-0.005,,0.026,-0.027,-0.543 (active),-0.024
CLN8 (UniProt Q9UBY8),0.012,0.198,,0.01,0.212,0.099,-0.06,0.003,-0.171,-0.208
COX7B (UniProt P24311),-0.022,0.058,0.109,0.006,-0.081,0.057,-0.009,0.085,0.016,
CAMKK2 (UniProt Q96RR4),-0.091,-0.047,-0.026,-0.232,-0.059,-0.081,-0.037,-0.19,0.23,-0.122
CENPE (UniProt Q02224),0.268,0.525,,-0.096,-0.875 (active),0.098,0.444,0.011,0.032,0.072
CEBPZOS (UniProt A8MTT3),-0.017,0.084,,0.015,0.039,0.074,0.057,0.05,-0.03,0.03
COG2 (UniProt Q14746),-0.082,-0.367,0.012,-0.026,0.478,,-0.137,0.257,-0.065,-0.223
